Experimental data from PubChem BioAssay (NCATS).
Inconclusive results are not listed. Calls of active or inactive are those of the source. Unless noted, calls follow the shape of the dose curve; as a rule, active = well fitted curve in the direction sought with a large enough effect; inconclusive = small, poorly fitted or top-dose-only effect, or another doubt; inactive = no such curve, though single readings can be large; an effect the other way counts as inactive or inconclusive.

Legend:
[1] = Cytometric Cell-Based qHTS for Inhibitors of the mTORC1 Signaling Pathway in MEF (Tsc2-/-, p53-/-) Cells (AID 2660);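 also: Tsc2 and p53 null MEFs carrying empty vector with compound for 24 h; percent of cells above a phospho-rpS6 to PI ratio cutoff in each well; series mostly up to about 38 µM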
Summary of the method: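 Percent of cells positive for normalized phospho-S6 staining is reported, with the cutoff set from rapamycin (7.5 nM) versus DMSO wells. Tsc2-/-, p53-/- MEFs received compound for 24 hrs.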

[2] = High Content Imaging Cell-Based qHTS for Inhibitors of the mTORC1 Signaling Pathway in MEF (Tsc2-/-, p53-/-) Cells (AID 2666);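 also: percent of cells scored positive for phospho-rpS6 Ser235/236 immunostaining by imaging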
Summary of the method: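 Tsc2-/-, p53-/- MEFs (empty-vector stable) grown in DMEM + 10% FBS were exposed to compounds for 24 hrs at 37 degree Celsius, fixed, and stained with Alexa-488 anti-phospho-rpS6 Ser235/236 plus Hoechst. Imaging gave the percentage of positive cells per well.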

[3] = High Content Imaging Cell-Based qHTS for Inhibitors of the mTORC1 Signaling Pathway in MEF Cells (AID 2667); also: potency is read from the fitted curve at half-maximal effect
Summary of the method: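 Tsc2-/-, p53-/- MEFs stably re-expressing WT Tsc2, grown in DMEM + 10% FBS, were treated with compounds for 24 hrs at 37 degree Celsius, fixed, and stained with Alexa-488 phospho-rpS6 Ser235/236 antibody plus Hoechst; results given as % positive cells.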

[4] = molecular target: DNA polymerase III PolC-type (Bacillus subtilis (strain 168)) (UniProt P13267); test: qHTS Validation Assay for the Inhibitors of DNA Replication in Gram-Positive Bacteria (AID 485295);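 also: PicoGreen fluorescence of double-stranded DNA made on primed circular M13 template; series mostly up to about 57 µM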
Sequence of DNA polymerase III PolC-type (Bacillus subtilis (strain 168)) (P13267 whole entry, looked up): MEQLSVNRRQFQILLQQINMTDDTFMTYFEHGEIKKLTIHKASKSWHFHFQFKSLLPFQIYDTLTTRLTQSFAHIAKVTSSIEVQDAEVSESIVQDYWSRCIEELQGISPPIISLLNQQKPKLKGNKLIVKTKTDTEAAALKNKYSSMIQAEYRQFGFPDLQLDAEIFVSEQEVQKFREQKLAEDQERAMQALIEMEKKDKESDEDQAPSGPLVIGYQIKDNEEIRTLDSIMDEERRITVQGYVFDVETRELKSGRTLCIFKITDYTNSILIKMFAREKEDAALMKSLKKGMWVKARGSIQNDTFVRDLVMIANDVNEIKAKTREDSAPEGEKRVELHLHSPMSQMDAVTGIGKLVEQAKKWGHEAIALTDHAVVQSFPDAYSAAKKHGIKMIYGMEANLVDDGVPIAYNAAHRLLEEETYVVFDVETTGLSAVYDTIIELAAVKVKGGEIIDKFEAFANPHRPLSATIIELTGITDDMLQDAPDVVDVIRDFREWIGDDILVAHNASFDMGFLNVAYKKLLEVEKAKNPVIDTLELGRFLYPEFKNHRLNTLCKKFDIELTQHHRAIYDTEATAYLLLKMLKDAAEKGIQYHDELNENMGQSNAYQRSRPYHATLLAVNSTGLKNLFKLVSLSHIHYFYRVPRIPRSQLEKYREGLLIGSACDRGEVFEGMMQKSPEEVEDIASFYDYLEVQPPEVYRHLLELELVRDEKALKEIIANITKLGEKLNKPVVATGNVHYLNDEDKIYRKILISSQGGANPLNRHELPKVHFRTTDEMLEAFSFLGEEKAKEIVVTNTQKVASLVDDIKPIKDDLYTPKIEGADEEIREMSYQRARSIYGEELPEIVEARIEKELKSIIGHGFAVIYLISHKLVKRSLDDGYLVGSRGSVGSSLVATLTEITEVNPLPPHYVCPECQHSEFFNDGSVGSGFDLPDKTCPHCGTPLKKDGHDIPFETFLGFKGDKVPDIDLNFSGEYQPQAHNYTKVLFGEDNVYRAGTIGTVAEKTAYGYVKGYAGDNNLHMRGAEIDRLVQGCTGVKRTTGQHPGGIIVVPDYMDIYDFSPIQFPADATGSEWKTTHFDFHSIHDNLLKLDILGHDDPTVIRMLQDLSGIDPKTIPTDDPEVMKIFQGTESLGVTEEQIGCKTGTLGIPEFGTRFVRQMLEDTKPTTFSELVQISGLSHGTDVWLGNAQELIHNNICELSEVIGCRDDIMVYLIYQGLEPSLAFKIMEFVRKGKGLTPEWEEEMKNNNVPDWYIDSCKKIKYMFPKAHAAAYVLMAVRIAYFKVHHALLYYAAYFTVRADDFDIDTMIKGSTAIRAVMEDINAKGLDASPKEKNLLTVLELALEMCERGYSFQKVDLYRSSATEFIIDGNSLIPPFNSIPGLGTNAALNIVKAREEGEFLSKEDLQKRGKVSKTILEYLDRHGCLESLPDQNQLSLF
Summary of the method: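 Reconstituted B. subtilis Pol III holoenzyme (PolC, beta clamp, SSB, primase) preincubated with compound, then M13Gori single-stranded circular template with dNTPs/NTPs added; room temperature reaction. Stopped with EDTA/PicoGreen; dsDNA fluorescence read, EDTA as full-inhibition control.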

[5] = qHTS Validation Assay to Find Inhibitors of Chronic Active B-Cell Receptor Signaling (AID 485345; active = well fitted curve in the direction sought with a large enough effect in the main read-out, with a control signal flat, not every such curve was filed as active)
Summary of the method: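 Read-out: ratio of filter-corrected green (IkappaBalpha fusion) to red (native) luciferase signal in doxycycline-induced TMD8 cells after 4 h at 37C. Titration spanned 46 uM–3 nM; Data were normalised to basal cells and 10 uM MG-132 wells.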

[6] = molecular target: Beta-2 adrenergic receptor (Homo sapiens) (UniProt P07550); test: qHTS validation assay of beta-arrestin-biased ligands of beta2-adrenergic receptor (AID 485366)
Sequence of Beta-2 adrenergic receptor (Homo sapiens) (P07550 whole entry, looked up): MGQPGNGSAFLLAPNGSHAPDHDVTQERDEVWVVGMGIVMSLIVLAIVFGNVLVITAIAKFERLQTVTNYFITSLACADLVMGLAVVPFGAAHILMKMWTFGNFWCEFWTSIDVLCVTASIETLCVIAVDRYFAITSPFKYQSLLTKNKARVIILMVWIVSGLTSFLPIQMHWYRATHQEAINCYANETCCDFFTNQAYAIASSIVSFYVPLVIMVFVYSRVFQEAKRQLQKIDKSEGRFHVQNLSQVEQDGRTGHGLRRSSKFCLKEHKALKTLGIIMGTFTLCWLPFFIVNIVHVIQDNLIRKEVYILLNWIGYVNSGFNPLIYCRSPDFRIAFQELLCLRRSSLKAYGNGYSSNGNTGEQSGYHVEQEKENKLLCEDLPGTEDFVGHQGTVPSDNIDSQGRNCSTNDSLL
Summary of the method: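 Screening used a titration range of up to 46 microM in a beta-arrestin recruitment Tango luciferase assay. Cells in 1% FBS medium were treated 18 hr at 37 degrees C, and luminescence was normalized to %Activity.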

[7] = molecular target: ATP-dependent 6-phosphofructokinase (Trypanosoma brucei brucei) (UniProt O15648); test: qHTS Validation Assay to Find Inhibitors of T. brucei phosphofructokinase (AID 485368); also: potency is read from the fitted curve at half-maximal effect
Sequence of ATP-dependent 6-phosphofructokinase (Trypanosoma brucei brucei) (O15648 whole entry, looked up): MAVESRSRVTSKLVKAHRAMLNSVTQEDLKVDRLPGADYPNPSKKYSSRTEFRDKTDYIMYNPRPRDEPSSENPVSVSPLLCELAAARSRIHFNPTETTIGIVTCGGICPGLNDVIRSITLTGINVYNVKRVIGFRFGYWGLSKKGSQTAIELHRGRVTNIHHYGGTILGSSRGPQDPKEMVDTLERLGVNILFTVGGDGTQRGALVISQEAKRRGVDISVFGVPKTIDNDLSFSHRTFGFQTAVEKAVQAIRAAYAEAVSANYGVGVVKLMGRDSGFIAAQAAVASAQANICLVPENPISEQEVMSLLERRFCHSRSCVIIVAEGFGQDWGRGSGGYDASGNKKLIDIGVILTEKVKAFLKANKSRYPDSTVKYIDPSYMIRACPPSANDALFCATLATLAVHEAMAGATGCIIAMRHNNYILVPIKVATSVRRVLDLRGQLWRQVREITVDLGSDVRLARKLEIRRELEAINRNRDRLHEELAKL
Summary of the method: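 PFK-generated ADP was measured after 45 min at room temperature using ADP-Glo. The reaction contained 0.5 mM F6P and 0.1 mM ATP.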

[8] = Cytometry Cell-Based qHTS for Inhibitors of the mTORC1 Signaling Pathway in MEF cells (AID 2668);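 also: Tsc2-/- p53-/- mouse embryonic fibroblasts stably re-expressing wild-type Tsc2; percent cells positive for phospho-rpS6 Ser235/236 relative to propidium iodide stain; series mostly up to about 38 µM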
Summary of the method: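 MEFs (Tsc2-/-, p53-/- stably expressing WT Tsc2) treated 24 h at 37 degree Celsius, fixed, stained with Alexa-488 anti-phospho-rpS6 Ser235/236 and propidium iodide; Acumen laser scanning. Reported as % positive cells, phospho-S6 normalized to PI.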

[9] = molecular target: Ubiquitin carboxyl-terminal hydrolase 2 (Homo sapiens) (UniProt O75604); test: qHTS Validation Assay for Inhibitors of Ubiquitin-specific Protease USP2a Using CHOP2 as the Reporter (AID 463106)
Sequence of Ubiquitin carboxyl-terminal hydrolase 2 (Homo sapiens) (O75604 whole entry, looked up): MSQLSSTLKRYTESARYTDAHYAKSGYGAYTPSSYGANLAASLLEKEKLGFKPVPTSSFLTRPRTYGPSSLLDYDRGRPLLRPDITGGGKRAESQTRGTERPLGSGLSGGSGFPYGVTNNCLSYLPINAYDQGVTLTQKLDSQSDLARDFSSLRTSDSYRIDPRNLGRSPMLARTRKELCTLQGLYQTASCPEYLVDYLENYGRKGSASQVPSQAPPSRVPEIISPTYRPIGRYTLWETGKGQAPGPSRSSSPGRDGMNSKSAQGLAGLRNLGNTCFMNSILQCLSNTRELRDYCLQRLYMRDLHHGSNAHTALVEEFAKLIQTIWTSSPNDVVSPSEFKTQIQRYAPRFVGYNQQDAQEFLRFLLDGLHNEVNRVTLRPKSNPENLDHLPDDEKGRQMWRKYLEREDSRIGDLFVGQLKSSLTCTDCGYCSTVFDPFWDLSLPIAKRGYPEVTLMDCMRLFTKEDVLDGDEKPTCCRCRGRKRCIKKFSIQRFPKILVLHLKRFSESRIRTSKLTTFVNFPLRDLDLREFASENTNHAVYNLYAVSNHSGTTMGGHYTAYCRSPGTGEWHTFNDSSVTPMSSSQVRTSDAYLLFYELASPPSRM
Summary of the method: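 Readout was coupled fluorescence (Ex 485/Em 531 nm), read 60 min after adding 25 nM final Ub-CHOP2 and 25 nM reporter substrate. Beforehand, 10 nM final USP2 core had 30 min at RT with compound in pH 8.0 buffer. Curves were fitted after normalization to NEM and flagged for artifacts using time-zero reads.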

[10] = molecular target: Tumor susceptibility gene 101 protein (Homo sapiens) (UniProt Q99816); test: qHTS Validation Assay for Iinhibitors of HIV-1 Budding by Blocking the Interaction of PTAP/TSG101 (AID 485342; calls by dose curve)
Sequence of Tumor susceptibility gene 101 protein (Homo sapiens) (Q99816 whole entry, looked up, the tested form may be a part): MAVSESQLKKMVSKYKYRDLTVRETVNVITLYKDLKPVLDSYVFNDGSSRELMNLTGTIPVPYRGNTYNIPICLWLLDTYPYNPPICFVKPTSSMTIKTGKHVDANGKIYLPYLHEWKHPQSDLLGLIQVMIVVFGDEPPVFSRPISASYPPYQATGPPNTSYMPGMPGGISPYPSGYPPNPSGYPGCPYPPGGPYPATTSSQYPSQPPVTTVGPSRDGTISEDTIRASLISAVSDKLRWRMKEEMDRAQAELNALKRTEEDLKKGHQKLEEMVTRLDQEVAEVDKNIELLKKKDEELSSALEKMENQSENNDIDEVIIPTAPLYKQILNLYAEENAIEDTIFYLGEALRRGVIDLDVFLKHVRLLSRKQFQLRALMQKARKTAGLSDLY
Summary of the method: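 Tsg101 binding domain (10 uM) with FITC-labeled PTAP peptide (50 nM) in HEPES pH 7.5 buffer, 20 min at r.t. with compounds. Binding measured by fluorescence polarization.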

[11] = Quantitative high throughput screen for delayed death inhibitors of the malarial parasite plastid, 48 hour incubation (AID 488752); also: nearly all actives have a fitted effect of over 65% in size
Summary of the method: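 One-generation (48 h) growth assay: a decrease in luciferase signal from an integrated reporter in P. falciparum-infected red cells (0.1% parasitemia, 2% hematocrit) after compound exposure at 37 C indicates parasite inhibition.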

Measured: Potency

C[N+]1(C)CCC(OC(=O)C(c2ccccc2)c2ccccc2)CC1
not listed: [8] | [9] | [10] | [11]
inactive: all other assays above

CCCCCC(O)c1cccc(OCc2ccc3ccccc3n2)c1 (stereo unspecified)
not listed: [1] | [4] | [5] | [7]
inactive: all other assays above

CC(C)ON([C@@H](C(=O)NO)C(C)C)S(=O)(=O)c1ccc(-c2ccccc2)cc1
active: [3] 5.85 µM
not listed: [4] | [8] | [11]
inactive: all other assays above

CN1CC(=O)N/C1=N/C(=O)Nc1cccc(Cl)c1
not listed: [1] | [4] | [11]
inactive: all other assays above

CO/N=C(\C(=O)N[C@@H]1C(=O)N2C(C(=O)O)=C(COC(C)=O)CS[C@H]12)c1csc(N)n1
active: [7] 8.49 µM
not listed: [1] | [11]
inactive: all other assays above

N#C/C(=C\c1ccc(O)c(O)c1)C(=O)NCCCc1ccccc1
inactive: [1] | [2] | [9] | [6]

C[N+]1(C)C2CC(OC(=O)[C@H](CO)c3ccccc3)CC1C1OC12 (stereo partly specified)
not listed: [1] | [6] | [7] | [11]
inactive: all other assays above

OC[C@H]1O[C@@H](n2cnc3c(NC4CCCC4)ncnc32)[C@H](O)[C@@H]1O
not listed: [1] | [5] | [7] | [11]
inactive: all other assays above

O=[N+]([O-])c1ccc2c(c1)S(=O)(=O)C=C2
active: [3] 1.85 µM
inactive: [2] | [9] | [4] | [10]

N=c1ccn2c(n1)O[C@H]1[C@H](O)[C@@H](CO)O[C@H]12
not listed: [1] | [8] | [11]
inactive: all other assays above

Cn1ncc(S(=O)(=O)Cc2ccccc2)c(Br)c1=O
inactive: [2] | [9] | [4] | [10]

CC(C)NC[C@@H](O)c1ccc(O)c(O)c1
not listed: [1] | [6] | [7] | [11]
inactive: all other assays above

CCOC(=O)C1=C(C)NC(C)=C(C(=O)OCC)C1c1c(F)c(F)c(F)c(F)c1F
inactive: [9] | [4] | [6]

CC(=O)/C=C1\C(=O)N(C)c2ccccc21
inactive: [9] | [4] | [10] | [7]

Nc1nc(Cl)nc2c1ncn2[C@@H]1O[C@H](CO)[C@@H](O)[C@H]1O
inactive: [2] | [3] | [8] | [9] | [10] | [7]

O=C(c1ccc(Cl)cc1)N1CCN(c2ccc([N+](=O)[O-])c3ncccc23)CC1
not listed: [7] | [8] | [9] | [11]
inactive: all other assays above

OC[C@H]1O[C@@H](n2cnc3c(Nc4ccccc4)ncnc32)[C@H](O)[C@@H]1O
inactive: [2] | [3] | [8] | [9] | [4] | [6]

Cc1cc2c(cc1Cl)N(C(=O)Nc1ccc(Oc3cccnc3C)nc1)CC2
inactive: [1] | [2] | [9] | [4] | [10] | [6]

COc1ccccc1N1CCN(CCN(C(=O)c2ccc(I)cc2)c2ccccn2)CC1
not listed: [3] | [5] | [8] | [11]
inactive: all other assays above

O=C(CCCCCN1CCN(c2ccccc2-c2ccccc2)CC1)NC1CCCc2ccccc21 (stereo unspecified)
inactive: [1] | [2] | [9] | [10] | [6] | [7]
